Hit rate of the full screen: of about 4,800 compounds, about 410 (8.5%) showed an effect of 50% or more. The sample as a whole holds a higher share of strong results than the screen did.
Tested on: Plasmodium falciparum
Test: Confirmatory screen in NF54 pLDH assay, in single point, at 2uM, 72h
Assay type: functional, Erythrocyte
Conditions: timepoint 72 hour

Q: Which “% Inhibition” value does the source give for Fc1ccc(N2CC[C@H](CN3CCC(c4c[nH]c5ccccc45)(c4c[nH]c5ccccc45)CC3)C2)cc1 here?
A: 102%

Q: For CN1C2CCC1CC(OC(=O)C1CCC(C(=O)OC3CC4CCC(C3)N4C)(c3ccccc3)c3ccccc31)C2 (stereo unspecified), which “% Inhibition” value is on record?
A: 63%

Q: How did the “% Inhibition” value turn out when O[C@@H](CNCc1ccc2c(c1)CCO2)c1ccc(F)c(F)c1 was run?
A: 74%

Q: Which “% Inhibition” value does the source give for CN1CCC(N(C)c2ccccc2CNC[C@@H](O)c2cccc(Cl)c2)CC1 here?
A: 17%

Q: Which “% Inhibition” value does the source give for CC(C)(C)c1ccc(CNC[C@H](O)c2ccc(F)cc2F)cc1 here?
A: 91%

Q: How did the “% Inhibition” value turn out when CN1CCN(c2ccc(C(F)(F)F)cc2NCc2cnc[nH]2)CC1 was run?
A: 92%

Q: With COc1ccc(CCNCc2ccc3[nH]cnc3c2)c(Cl)c1 as the compound, how does the “% Inhibition” value read?
A: 48%

Q: Which “% Inhibition” value does the source give for CCN(C(C)=O)c1nc(CN2CC=C(c3c[nH]c4cc(F)ccc34)CC2)cs1 here?
A: 20%

Q: With CN(C)CC12CNCC1CN(c1ccnc3cc(Cl)ccc13)C2 (stereo unspecified) as the compound, how does the “% Inhibition” value read?
A: 97%

Q: Which “% Inhibition” value does the source give for Oc1ccc(C2=CCN(Cc3cccc4[nH]ccc34)CC2)cc1 here?
A: 38%

Q: For CCCOc1cncc(-c2ccc3c(c2)CNCC3)c1, which “% Inhibition” value is on record?
A: 8%

From ChEMBL document CHEMBL5308541, “MAIP: An Open-Source Tool to Enrich High-Throughput Screening Output and Identify Novel, Druglike Molecules with Antimalarial Activity” (ACS Med Chem Lett, 2023)
